This passage reports growth inhibition results from PubChem BioAssay (NCI).

This is part of a sample that, as a whole, favours compounds with a hit. Of some 79,000 tested, about 15% had one in any assay. Values without a mark were called inactive. Active and inactive are the calls of the source. Cut-off read from the data, not from the text of the source: active = growth inhibition above about 70%; inactive = the rest.

Assay [1] can be described thus: NCI Yeast Anticancer Drug Screen. Data for the rad50 strain (AID 155).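 Note: 0% = growth of vehicle-only cultures of the same strain.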 The settings on record: S. cerevisiae rad50 strain growth inhibition, hits give high values. The method, boiled down: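 A DNA repair-deficient yeast mutant serves as the test organism; compound-induced growth inhibition is calculated against vehicle-treated cells.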
Assay [2] is described as follows: NCI Yeast Anticancer Drug Screen. Data for the mec2-1 strain (AID 157). The note with it: S. cerevisiae mec2-1 strain, hits give high values. In outline: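 Each compound was tested on mec2-1 yeast, a strain altered in DNA damage repair or cell cycle control. Growth inhibition is reported relative to vehicle.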
Assay [3] can be described thus: NCI Yeast Anticancer Drug Screen. Data for the sgs1 mgt1 strain (AID 161).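 Note: 0% = growth of cultures given vehicle only.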 The note with it: S. cerevisiae sgs1 mgt1 strain, hits give high values. The method, boiled down: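 Test agents were incubated with a DNA-repair-mutant yeast strain. Growth was then read and compared against vehicle-treated controls.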
The nature of assay [4]: NCI Yeast Anticancer Drug Screen. Data for the cln2 rad14 strain (AID 165).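 Note: 0% = growth equal to vehicle treated cultures.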 The note with it: S. cerevisiae cln2 rad14 strain, hits give high values. The method, boiled down:
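Test compounds were added to cln2 rad14 yeast cultures; inhibition of growth was then determined by comparison with vehicle treatment.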

A short description of assay [5]: NCI Yeast Anticancer Drug Screen. Data for the bub3 strain (AID 167). The settings on record: S. cerevisiae bub3 mutant strain, hits give high values. In outline: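 Inhibition values come from growth of compound-treated mutant yeast normalised to vehicle-treated controls.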
Assay [6] can be described thus: NCI Yeast Anticancer Drug Screen. Data for the mlh1 rad18 strain (AID 175). The note with it: S. cerevisiae mlh1 rad18 strain growth inhibition, hits give high values. In outline:
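Inhibition values reflect reduced growth of mutant yeast versus vehicle-treated controls following compound exposure; the mutations affect DNA damage repair.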

Setting [7] is: at 5.0 µM (retest, dose inferred, filed as 0.5).
[8] abbreviates: at 50.0 µM (retest, dose inferred, filed as 5.0).

In the case of `CC(=O)C1(O)C(Br)CC2C3CC=C4CC(O)CCC4(C)C3CCC21C` (stereo not drawn), the growth inhibition was 43% in assay [1] (setting [7]); 98% (active) in assay [1] (setting [8]); 90.3% (active) in assay [1] (at 50.0 µM); 37% in assay [2] (setting [7]); 99% (active) in assay [2] (setting [8]); 79.5% (active) in assay [2] (at 50.0 µM). Besides, the growth inhibition in assay [3] (setting [7]) was 46%; in assay [3] (setting [8]), 98% (active); in assay [3] (at 50.0 µM), 86.4% (active); in assay [4] (setting [7]), 37%; in assay [4] (setting [8]), 98% (active); in assay [4] (at 50.0 µM), 87.9% (active). The growth inhibition was 49% in assay [5] (setting [7]); 98% (active) in assay [5] (setting [8]); 85% (active) in assay [5] (at 50.0 µM); 53% in assay [6] (setting [7]); 98% (active) in assay [6] (setting [8]); 83.8% (active) in assay [6] (at 50.0 µM).
`Oc1ccc(Cc2cc(Cl)cc(Cl)c2O)cc1Cl`: the growth inhibition was 84% (active) in assay [1] (setting [7]); 100% (active) in assay [1] (setting [8]); 99.5% (active) in assay [1] (at 50.0 µM); 84% (active) in assay [2] (setting [7]); 99% (active) in assay [2] (setting [8]); 99.7% (active) in assay [2] (at 50.0 µM). For the same compound, the growth inhibition in assay [3] (setting [7]) was 68%; in assay [3] (setting [8]), 99% (active); in assay [3] (at 50.0 µM), 99.4% (active); in assay [4] (setting [7]), 91% (active); in assay [4] (setting [8]) it was 99% (active); in assay [4] (at 50.0 µM), 99.3% (active). For the same compound, the growth inhibition in assay [5] (setting [7]) was 70% (active); in assay [5] (setting [8]), 100% (active); in assay [5] (at 50.0 µM) it was 99.3% (active); in assay [6] (setting [7]), 94% (active); in assay [6] (setting [8]), 100% (active); in assay [6] (at 50.0 µM) it was 99.2% (active).
In the case of `O=C1C2C3C=CC(C2C(=O)N1CN1CCOCC1)C1C2C(=O)N(CN4CCOCC4)C(=O)C2C31` (stereo not drawn), the growth inhibition in assay [1] (setting [7]) is -6%; in assay [1] (setting [8]), -10%; in assay [1] (at 50.0 µM), 1.85%; in assay [2] (setting [7]) it was 11%; in assay [2] (setting [8]) it was 3%; in assay [2] (at 50.0 µM), 10.2%. The growth inhibition in assay [3] (setting [7]) was -4%; in assay [3] (setting [8]), -25%; in assay [3] (at 50.0 µM) it was -1.35%; in assay [4] (setting [7]), -26%; in assay [4] (setting [8]), -7%; in assay [4] (at 50.0 µM), 39%. In addition, the growth inhibition was 1% in assay [5] (setting [7]); -9% in assay [5] (setting [8]); -17.8% in assay [5] (at 50.0 µM); -31% in assay [6] (setting [7]); -12% in assay [6] (setting [8]); 0.8% in assay [6] (at 50.0 µM).
With `CN(C)CCCSc1c2ccccc2nc2cc(NCC(=O)Nc3ccccc3-c3ccccc3NC(=O)CNc3ccc4c(SCCCN(C)C)c5ccccc5nc4c3)ccc12`, the growth inhibition in assay [1] (setting [7]) is 53%; in assay [1] (setting [8]), 98% (active); in assay [1] (at 50.0 µM), 90.6% (active); in assay [2] (setting [7]) it was 38%; in assay [2] (setting [8]) it was 99% (active); in assay [2] (at 50.0 µM), 92.5% (active). Also, the growth inhibition in assay [3] (setting [7]) is 32%; in assay [3] (setting [8]), 98% (active); in assay [3] (at 50.0 µM), 93.3% (active); in assay [4] (setting [7]), 30%; in assay [4] (setting [8]), 63%; in assay [4] (at 50.0 µM) it was 78.3% (active). Also, the growth inhibition was 39% in assay [5] (setting [7]); 98% (active) in assay [5] (setting [8]); 91.5% (active) in assay [5] (at 50.0 µM); 41% in assay [6] (setting [7]); 98% (active) in assay [6] (setting [8]); 90.7% (active) in assay [6] (at 50.0 µM).
On to `O=Cc1c(O)ccc2ccccc12.[Cu+2]`, for which the growth inhibition was -27% in assay [1] (setting [7]); 95% (active) in assay [1] (setting [8]); 99.3% (active) in assay [1] (at 50.0 µM); -2% in assay [2] (setting [7]); 47% in assay [2] (setting [8]); 99.2% (active) in assay [2] (at 50.0 µM). The growth inhibition in assay [3] (setting [7]) is -7%; in assay [3] (setting [8]), 97% (active); in assay [3] (at 50.0 µM), 99.2% (active); in assay [4] (setting [7]) it was -19%; in assay [4] (setting [8]) it was 42%; in assay [4] (at 50.0 µM) it was 99% (active). Further, the growth inhibition in assay [5] (setting [7]) was -54%; in assay [5] (setting [8]), 94% (active); in assay [5] (at 50.0 µM) it was 98.8% (active); in assay [6] (setting [7]), -14%; in assay [6] (setting [8]) it was 97% (active); in assay [6] (at 50.0 µM), 99.2% (active).
Take `N#CC1(C#N)C2C=CC(C3CCC=C32)C1(C#N)C#N` (stereo not drawn): the growth inhibition in assay [1] (setting [7]) is 14%; in assay [1] (setting [8]) it was 93% (active); in assay [1] (at 50.0 µM), 0.4%; in assay [2] (setting [7]), 17%; in assay [2] (setting [8]), 97% (active); in assay [2] (at 50.0 µM), 45.3%. In addition, the growth inhibition in assay [3] (setting [7]) was 11%; in assay [3] (setting [8]), 96% (active); in assay [3] (at 50.0 µM), 60.5%; in assay [4] (setting [7]), 10%; in assay [4] (setting [8]) it was 60%; in assay [4] (at 50.0 µM) it was -16.2%. The growth inhibition in assay [5] (setting [7]) was 25%; in assay [5] (setting [8]), 97% (active); in assay [5] (at 50.0 µM) it was 95% (active); in assay [6] (setting [7]) it was 25%; in assay [6] (setting [8]), 97% (active); in assay [6] (at 50.0 µM), 68.8%.
